In ChEMBL document CHEMBL2218924, “A broad activity screen in support of a chemogenomic map for kinase signalling research and drug discovery” (Biochem J, 2013):

Experiments:
[1] = molecular target: Ephrin type-A receptor 4 (Homo sapiens) (UniProt P54764); conditions: at 10 µM
[2] = molecular target: Ephrin type-A receptor 5 (Homo sapiens) (UniProt P54756); conditions: at 1 µM
[3] = molecular target: Ephrin type-A receptor 5 (Homo sapiens) (UniProt P54756); conditions: at 10 µM
[4] = molecular target: T1, Ephrin type-A receptor 8 (Homo sapiens) (UniProt P29322); conditions: at 10 µM
T1 sequence (whole entry): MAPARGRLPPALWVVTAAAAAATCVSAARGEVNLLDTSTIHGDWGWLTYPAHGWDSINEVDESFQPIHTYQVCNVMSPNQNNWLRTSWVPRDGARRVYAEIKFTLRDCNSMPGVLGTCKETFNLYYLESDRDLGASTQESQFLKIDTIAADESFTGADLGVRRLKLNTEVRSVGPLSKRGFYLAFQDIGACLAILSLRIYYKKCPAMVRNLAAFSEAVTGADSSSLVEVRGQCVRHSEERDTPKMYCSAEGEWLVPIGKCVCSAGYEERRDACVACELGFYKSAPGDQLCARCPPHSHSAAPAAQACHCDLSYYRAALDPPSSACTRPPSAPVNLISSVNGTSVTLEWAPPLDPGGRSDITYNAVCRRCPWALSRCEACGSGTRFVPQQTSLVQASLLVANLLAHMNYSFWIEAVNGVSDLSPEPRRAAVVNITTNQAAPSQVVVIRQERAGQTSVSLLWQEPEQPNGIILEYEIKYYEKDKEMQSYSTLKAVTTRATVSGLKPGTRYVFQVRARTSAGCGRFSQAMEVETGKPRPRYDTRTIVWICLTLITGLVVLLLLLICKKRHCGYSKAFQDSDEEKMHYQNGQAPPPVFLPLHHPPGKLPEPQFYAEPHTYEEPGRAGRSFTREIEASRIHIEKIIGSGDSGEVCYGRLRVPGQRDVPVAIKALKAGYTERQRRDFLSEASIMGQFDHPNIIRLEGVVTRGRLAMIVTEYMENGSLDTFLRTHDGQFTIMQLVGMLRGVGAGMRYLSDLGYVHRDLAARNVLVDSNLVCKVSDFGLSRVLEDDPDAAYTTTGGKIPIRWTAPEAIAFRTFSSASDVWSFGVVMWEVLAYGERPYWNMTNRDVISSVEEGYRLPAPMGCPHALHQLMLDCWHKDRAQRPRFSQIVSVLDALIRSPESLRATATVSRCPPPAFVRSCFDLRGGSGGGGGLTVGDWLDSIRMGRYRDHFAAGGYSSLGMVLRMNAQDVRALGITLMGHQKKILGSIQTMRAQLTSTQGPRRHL

[5] = molecular target: T2, Ephrin type-B receptor 4 (Homo sapiens) (UniProt P54760); conditions: at 1 µM
T2 sequence (whole entry): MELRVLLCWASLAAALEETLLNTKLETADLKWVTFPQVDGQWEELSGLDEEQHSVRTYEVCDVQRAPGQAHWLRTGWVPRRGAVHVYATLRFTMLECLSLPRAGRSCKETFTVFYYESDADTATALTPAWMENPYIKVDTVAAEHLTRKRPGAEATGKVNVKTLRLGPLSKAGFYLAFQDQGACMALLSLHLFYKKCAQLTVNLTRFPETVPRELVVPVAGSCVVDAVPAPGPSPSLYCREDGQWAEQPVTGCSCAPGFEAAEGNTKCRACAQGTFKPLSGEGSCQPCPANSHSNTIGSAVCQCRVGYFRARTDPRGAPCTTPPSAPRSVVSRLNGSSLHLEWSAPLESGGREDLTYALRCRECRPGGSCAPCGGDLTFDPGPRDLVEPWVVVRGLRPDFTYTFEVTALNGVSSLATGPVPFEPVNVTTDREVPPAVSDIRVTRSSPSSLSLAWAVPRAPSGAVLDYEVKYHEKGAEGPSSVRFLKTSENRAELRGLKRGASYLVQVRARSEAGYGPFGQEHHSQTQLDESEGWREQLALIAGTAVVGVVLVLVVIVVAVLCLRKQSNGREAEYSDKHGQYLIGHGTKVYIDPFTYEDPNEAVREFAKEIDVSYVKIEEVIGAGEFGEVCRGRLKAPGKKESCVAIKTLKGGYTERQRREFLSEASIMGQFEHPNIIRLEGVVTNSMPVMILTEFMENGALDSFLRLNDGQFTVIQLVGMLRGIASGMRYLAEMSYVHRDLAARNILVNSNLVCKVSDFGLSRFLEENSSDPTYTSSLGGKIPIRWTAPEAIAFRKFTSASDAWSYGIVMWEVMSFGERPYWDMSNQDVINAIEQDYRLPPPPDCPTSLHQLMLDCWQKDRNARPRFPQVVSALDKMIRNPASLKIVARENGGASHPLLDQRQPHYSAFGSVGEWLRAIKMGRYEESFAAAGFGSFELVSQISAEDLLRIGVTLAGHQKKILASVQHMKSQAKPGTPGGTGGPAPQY

[6] = molecular target: T2, Ephrin type-B receptor 4 (Homo sapiens); conditions: at 10 µM
[7] = molecular target: Receptor tyrosine-protein kinase erbB-4 (Homo sapiens) (UniProt Q15303); conditions: at 10 µM
Chain of Receptor tyrosine-protein kinase erbB-4 (Homo sapiens) (Q15303 whole entry): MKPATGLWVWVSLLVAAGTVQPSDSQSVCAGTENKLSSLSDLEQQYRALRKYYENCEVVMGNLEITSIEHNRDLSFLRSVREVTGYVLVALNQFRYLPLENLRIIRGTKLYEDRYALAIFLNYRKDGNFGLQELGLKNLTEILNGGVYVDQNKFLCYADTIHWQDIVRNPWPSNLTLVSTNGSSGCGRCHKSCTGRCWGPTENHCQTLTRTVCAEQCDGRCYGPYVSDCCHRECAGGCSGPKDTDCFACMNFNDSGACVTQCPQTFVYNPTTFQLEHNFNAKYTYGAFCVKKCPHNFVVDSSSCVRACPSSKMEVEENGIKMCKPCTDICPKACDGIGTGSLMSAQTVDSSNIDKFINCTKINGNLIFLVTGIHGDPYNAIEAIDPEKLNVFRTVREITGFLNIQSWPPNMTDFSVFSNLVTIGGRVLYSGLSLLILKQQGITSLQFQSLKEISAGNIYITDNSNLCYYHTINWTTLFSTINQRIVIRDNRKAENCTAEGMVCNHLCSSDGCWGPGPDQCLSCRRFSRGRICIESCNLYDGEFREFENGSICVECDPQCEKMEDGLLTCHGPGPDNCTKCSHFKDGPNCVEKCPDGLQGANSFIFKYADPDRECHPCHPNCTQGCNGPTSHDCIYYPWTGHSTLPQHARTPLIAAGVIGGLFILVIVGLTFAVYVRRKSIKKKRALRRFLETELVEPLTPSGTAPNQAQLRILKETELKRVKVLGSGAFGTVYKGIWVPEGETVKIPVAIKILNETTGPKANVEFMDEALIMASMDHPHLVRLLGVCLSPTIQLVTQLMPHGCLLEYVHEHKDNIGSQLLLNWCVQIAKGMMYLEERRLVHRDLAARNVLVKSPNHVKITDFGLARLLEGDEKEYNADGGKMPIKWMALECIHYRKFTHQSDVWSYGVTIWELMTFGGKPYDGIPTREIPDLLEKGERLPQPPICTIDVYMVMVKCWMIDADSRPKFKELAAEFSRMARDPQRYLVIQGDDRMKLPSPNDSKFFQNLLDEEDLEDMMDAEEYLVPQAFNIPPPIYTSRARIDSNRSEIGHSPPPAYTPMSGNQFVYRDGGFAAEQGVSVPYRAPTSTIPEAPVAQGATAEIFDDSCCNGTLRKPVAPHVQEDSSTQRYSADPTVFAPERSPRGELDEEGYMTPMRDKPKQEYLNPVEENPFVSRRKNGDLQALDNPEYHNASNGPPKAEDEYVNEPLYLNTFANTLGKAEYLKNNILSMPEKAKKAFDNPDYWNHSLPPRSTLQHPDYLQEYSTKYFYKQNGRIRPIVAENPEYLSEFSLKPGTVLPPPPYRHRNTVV

[8] = molecular target: Ephrin type-A receptor 7 (Homo sapiens) (UniProt Q15375); conditions: at 1 µM
Chain of Ephrin type-A receptor 7 (Homo sapiens) (Q15375 28-998 limits assumed): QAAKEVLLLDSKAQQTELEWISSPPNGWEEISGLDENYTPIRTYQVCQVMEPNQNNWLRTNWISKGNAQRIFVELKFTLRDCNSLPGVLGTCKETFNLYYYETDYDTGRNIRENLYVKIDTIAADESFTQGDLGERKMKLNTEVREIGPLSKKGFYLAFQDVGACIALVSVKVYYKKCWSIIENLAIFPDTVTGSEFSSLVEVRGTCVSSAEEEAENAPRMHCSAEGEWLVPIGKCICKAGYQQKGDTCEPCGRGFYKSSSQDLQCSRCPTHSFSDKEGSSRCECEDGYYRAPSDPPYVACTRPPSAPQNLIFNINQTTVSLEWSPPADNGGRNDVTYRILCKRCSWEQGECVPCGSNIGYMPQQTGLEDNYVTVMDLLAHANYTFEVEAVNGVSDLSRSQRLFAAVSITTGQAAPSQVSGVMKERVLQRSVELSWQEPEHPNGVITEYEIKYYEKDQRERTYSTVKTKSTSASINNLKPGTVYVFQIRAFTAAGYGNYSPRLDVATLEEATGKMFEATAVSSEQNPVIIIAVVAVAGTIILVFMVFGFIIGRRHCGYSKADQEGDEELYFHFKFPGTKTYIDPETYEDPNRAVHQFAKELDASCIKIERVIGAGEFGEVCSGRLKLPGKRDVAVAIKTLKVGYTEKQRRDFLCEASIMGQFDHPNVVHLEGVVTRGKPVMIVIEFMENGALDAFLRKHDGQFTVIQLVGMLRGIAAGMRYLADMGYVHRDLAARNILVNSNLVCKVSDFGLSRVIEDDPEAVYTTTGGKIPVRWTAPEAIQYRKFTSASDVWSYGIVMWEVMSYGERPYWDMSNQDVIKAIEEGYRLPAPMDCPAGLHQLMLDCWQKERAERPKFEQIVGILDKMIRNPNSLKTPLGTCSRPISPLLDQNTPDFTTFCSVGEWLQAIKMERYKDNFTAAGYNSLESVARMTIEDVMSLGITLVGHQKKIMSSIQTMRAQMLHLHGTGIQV

[9] = molecular target: Ephrin type-A receptor 7 (Homo sapiens) (UniProt Q15375); conditions: at 10 µM
[10] = molecular target: T3, Ephrin type-B receptor 3 (Homo sapiens) (UniProt P54753); conditions: at 10 µM
T3 sequence (whole entry): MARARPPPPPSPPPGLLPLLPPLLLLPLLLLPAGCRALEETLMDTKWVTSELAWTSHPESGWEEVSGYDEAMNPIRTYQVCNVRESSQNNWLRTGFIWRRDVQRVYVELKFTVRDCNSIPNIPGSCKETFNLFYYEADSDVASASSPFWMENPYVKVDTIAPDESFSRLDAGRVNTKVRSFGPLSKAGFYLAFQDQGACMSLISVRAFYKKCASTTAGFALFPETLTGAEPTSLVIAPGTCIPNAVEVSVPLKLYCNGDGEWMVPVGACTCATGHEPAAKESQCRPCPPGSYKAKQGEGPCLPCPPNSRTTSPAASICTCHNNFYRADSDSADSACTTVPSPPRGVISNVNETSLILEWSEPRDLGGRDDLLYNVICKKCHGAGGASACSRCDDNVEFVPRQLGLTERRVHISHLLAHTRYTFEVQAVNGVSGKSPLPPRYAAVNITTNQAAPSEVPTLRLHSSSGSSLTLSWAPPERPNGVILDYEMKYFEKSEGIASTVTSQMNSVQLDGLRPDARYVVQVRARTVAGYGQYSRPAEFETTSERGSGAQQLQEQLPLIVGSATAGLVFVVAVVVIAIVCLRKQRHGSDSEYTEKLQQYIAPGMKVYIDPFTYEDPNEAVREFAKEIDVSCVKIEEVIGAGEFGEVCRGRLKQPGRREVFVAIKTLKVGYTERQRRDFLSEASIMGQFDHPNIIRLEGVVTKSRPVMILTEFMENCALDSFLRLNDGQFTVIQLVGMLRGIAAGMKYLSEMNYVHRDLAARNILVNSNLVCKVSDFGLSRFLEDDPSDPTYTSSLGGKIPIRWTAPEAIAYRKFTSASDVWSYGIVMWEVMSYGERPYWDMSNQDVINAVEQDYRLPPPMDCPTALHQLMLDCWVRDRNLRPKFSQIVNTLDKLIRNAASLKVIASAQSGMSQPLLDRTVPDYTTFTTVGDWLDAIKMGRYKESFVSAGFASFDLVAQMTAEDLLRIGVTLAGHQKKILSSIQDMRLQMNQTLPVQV

[11] = molecular target: Focal adhesion kinase 1 (Homo sapiens) (UniProt Q05397); conditions: at 1 µM
Chain of Focal adhesion kinase 1 (Homo sapiens) (Q05397 2-1052 limits assumed): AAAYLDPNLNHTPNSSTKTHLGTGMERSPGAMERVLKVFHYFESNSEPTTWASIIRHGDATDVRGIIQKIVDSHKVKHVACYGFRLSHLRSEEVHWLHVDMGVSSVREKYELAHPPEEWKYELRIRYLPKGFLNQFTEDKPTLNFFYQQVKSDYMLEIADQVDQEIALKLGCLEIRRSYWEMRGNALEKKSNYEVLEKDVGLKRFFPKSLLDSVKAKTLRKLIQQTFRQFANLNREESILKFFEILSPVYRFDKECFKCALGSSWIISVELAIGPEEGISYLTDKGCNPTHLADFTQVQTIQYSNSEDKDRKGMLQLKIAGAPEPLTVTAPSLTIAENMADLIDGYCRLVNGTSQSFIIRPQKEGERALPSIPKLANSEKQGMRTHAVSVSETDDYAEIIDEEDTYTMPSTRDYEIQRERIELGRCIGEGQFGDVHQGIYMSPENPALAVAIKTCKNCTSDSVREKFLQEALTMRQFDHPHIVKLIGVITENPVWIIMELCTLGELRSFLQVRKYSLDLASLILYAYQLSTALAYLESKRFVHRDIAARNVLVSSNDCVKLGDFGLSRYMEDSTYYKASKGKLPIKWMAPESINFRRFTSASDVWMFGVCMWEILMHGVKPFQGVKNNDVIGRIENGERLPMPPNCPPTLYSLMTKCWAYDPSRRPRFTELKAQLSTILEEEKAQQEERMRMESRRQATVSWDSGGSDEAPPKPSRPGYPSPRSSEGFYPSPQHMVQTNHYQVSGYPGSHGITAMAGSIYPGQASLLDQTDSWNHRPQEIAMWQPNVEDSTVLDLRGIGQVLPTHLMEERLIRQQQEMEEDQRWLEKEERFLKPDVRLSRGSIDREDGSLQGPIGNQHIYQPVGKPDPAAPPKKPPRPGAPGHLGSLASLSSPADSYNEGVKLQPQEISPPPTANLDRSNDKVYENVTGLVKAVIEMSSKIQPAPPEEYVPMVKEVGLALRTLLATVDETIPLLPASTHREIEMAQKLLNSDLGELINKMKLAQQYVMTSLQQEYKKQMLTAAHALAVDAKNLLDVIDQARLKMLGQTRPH

[12] = molecular target: T4, Ephrin type-A receptor 3 (Homo sapiens) (UniProt P29320); conditions: at 10 µM
T4 sequence (whole entry): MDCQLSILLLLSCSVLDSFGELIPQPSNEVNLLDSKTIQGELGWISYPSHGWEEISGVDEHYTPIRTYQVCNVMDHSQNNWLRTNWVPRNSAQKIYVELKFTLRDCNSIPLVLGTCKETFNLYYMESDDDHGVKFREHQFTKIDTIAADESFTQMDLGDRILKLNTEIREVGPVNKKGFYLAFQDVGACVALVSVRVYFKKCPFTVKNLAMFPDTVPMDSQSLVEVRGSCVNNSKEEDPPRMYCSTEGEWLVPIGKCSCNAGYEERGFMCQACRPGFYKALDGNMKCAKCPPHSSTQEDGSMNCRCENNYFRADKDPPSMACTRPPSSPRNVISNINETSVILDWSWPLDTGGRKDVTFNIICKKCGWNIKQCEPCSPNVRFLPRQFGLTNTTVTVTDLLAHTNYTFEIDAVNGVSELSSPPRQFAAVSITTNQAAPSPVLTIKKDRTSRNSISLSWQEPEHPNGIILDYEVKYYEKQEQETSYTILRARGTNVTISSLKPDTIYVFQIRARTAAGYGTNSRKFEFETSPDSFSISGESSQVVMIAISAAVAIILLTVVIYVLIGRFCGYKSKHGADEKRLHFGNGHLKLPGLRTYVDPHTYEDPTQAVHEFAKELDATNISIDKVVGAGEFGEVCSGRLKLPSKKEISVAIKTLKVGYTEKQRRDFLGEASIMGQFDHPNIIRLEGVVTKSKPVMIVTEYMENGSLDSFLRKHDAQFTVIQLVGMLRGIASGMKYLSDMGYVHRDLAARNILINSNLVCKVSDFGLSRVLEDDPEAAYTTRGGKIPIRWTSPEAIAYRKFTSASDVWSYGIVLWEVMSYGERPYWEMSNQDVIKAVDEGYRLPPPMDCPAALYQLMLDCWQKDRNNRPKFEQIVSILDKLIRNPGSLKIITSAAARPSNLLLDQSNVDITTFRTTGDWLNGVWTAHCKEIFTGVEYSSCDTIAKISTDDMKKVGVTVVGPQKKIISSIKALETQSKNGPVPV

[13] = molecular target: T1, Ephrin type-A receptor 8 (Homo sapiens); conditions: at 1 µM
[14] = molecular target: T3, Ephrin type-B receptor 3 (Homo sapiens); conditions: at 1 µM

Chain of Ephrin type-A receptor 5 (Homo sapiens) (P54756 whole entry): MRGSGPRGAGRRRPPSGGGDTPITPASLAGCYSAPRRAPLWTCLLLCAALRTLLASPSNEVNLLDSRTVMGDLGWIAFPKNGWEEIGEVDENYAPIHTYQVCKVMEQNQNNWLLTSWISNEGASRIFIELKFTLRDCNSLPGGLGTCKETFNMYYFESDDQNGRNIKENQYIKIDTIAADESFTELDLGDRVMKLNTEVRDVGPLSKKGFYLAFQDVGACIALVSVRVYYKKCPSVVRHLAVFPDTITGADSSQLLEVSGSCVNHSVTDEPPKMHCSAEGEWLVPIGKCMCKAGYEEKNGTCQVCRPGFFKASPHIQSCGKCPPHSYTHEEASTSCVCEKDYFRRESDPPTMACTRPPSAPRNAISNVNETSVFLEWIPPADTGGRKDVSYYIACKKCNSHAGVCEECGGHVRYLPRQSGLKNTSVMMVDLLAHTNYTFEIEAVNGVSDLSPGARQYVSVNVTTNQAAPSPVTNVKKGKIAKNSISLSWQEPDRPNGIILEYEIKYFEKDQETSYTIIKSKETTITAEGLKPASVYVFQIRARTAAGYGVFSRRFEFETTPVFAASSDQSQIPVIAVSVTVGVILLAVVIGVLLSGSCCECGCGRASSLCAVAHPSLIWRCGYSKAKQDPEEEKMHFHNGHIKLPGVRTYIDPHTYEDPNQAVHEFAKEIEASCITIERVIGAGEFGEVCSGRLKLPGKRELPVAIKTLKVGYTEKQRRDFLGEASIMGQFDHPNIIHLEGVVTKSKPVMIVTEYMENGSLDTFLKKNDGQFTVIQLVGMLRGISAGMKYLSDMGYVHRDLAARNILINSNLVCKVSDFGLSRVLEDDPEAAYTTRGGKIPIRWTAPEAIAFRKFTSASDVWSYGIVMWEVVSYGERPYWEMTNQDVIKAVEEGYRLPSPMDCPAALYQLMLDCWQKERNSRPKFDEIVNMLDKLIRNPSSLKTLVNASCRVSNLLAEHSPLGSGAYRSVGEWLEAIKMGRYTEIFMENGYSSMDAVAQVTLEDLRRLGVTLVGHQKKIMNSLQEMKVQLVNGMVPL

Compound | residual activity [1] | residual activity [2] | residual activity [3] | residual activity [4] | residual activity [5] | residual activity [6] | residual activity [7] | residual activity [8] | residual activity [9] | residual activity [10] | residual activity [11] | residual activity [12] | residual activity [13] | residual activity [14]
Nc1nccc(-c2c(-c3ccc(F)cc3)ncn2C2CCNCC2)n1 | 71% | 113% | 72% | 60% | 77% | 18% | 66% |  |  |  |  |  |  | 
N#C/C(=C\c1ccc(O)c(O)c1)C(=O)NCc1ccccc1 |  | 101% |  |  | 129% | 102% |  | 104% | 85% | 133% | 127% |  |  | 
O=C1NC(=O)C(c2cn(CCCO)c3ncccc23)=C1c1cnccn1 |  |  |  | 94% | 92% | 98% |  |  |  | 99% |  | 92% | 99% | 94% (inactive)
